For six compounds, outcome and AC50 results are on record in PubChem BioAssay (EPA / NIEHS).

Read-out in assay [1]: Interleukin-8 (IL8), CXCL8 (gene 3576)
The assay can be described thus: BSK_CASM3C_IL8: BioMAP Diversity Plus: CASM3C Assay for Interleukin-8 (IL8) Biomarker Activity (AID 2283042).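 Note: IL-8 protein level quantified by ELISA.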 Particulars: primary human coronary artery smooth muscle cells; actives raise or lower the signal.

Read-out in assay [2]: Human Leukocyte Antigen - DR isotype (HLADR), HLA-DRA (gene 3122)
The assay can be described thus: BSK_CASM3C_HLADR: BioMAP Diversity Plus: CASM3C Assay for Human Leukocyte Antigen - DR isotype (HLADR) Biomarker Activity (AID 2283043).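 Note: cell-surface HLA-DR protein level quantified by ELISA.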 The note with it: primary human coronary artery smooth muscle cells; actives raise or lower the signal.

Read-out in assay [3]: Macrophage colony-stimulating factor (MCSF), CSF1 (gene 1435)
Put plainly: BSK_CASM3C_MCSF: BioMAP Diversity Plus: CASM3C Assay for Macrophage colony-stimulating factor (MCSF) Biomarker Activity (AID 2283044).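 Note: M-CSF protein amount quantified by ELISA after 24 h exposure.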 Particulars: primary human coronary artery smooth muscle cells; actives raise or lower the signal.

Read-out in assay [4]: Low-density lipoprotein receptor (LDLR), LDLR (gene 3949)
The assay can be described thus: BSK_CASM3C_LDLR: BioMAP Diversity Plus: CASM3C Assay for Low-density lipoprotein receptor (LDLR) Biomarker Activity (AID 2283045).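 Note: LDLR protein level on the cell surface quantified by ELISA.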 The note with it: primary human coronary artery smooth muscle cells; actives raise or lower the signal.

Read-out in assay [5]: Monocyte Chemoattractant Protein-1 (MCP1), CCL2 (gene 6347)
The assay can be described thus: BSK_CASM3C_MCP1: BioMAP Diversity Plus: CASM3C Assay for Monocyte Chemoattractant Protein-1 (MCP1) Biomarker Activity (AID 2283046).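 Note: MCP-1 level quantified by ELISA 24 h after dosing.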 Particulars: primary human coronary artery smooth muscle cells; actives raise or lower the signal.

A short description of assay [6]: BSK_CASM3C_Proliferation: Cell Proliferation Assessment in the BioMAP Diversity Plus: CASM3C Assay (AID 2283047).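 Note: sulforhodamine B total protein stain as relative cell number at 560 nm; sub-confluent cells exposed 48 h before staining; fitted both ways against DMSO so gain or loss of cell number.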 The note with it: primary human coronary artery smooth muscle cells.
Read-out in assay [7]: Monokine induced gamma interferon (MIG), CXCL9 (gene 4283)
The assay can be described thus: BSK_CASM3C_MIG: BioMAP Diversity Plus: CASM3C Assay for Monokine induced gamma interferon (MIG) Biomarker Activity (AID 2283048).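 Note: MIG protein level measured by ELISA.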 Particulars: primary human coronary artery smooth muscle cells; actives raise or lower the signal.

Read-out in assay [8]: serum amyloid A (SAA), SAA1 (gene 6288)
The assay can be described thus: BSK_CASM3C_SAA: BioMAP Diversity Plus: CASM3C Assay for serum amyloid A (SAA) Biomarker Activity (AID 2283049).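 Note: SAA protein level quantified by ELISA.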 The note with it: primary human coronary artery smooth muscle cells; actives raise or lower the signal.

Assay [9] can be described thus: BSK_CASM3C_SRB: Viability Assessment in the BioMAP Diversity Plus: CASM3C Assay (AID 2283050).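 Note: total protein by SRB staining as cytotoxicity measure in parallel cultures; cells exposed to compound for 24 h.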 The note with it: primary human coronary artery smooth muscle cells.
Read-out in assay [10]: Thrombomodulin, THBD (gene 7056)
The assay can be described thus: BSK_CASM3C_Thrombomodulin: BioMAP Diversity Plus: CASM3C Assay for Thrombomodulin Biomarker Activity (AID 2283051).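 Note: thrombomodulin protein level measured by ELISA 24 h after dosing.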 Particulars: primary human coronary artery smooth muscle cells; actives raise or lower the signal.

Read-out in assay [11]: Tissue Factor, F3 (gene 2152)
The assay can be described thus: BSK_CASM3C_TissueFactor: BioMAP Diversity Plus: CASM3C Assay for Tissue Factor Biomarker Activity (AID 2283052).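 Note: cell surface tissue factor protein level read by ELISA.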 Particulars: primary human coronary artery smooth muscle cells; actives raise or lower the signal.

Read-out in assay [12]: Interferon-gamma inducible Protein 10 (IP10), CXCL10 (gene 3627)
The assay can be described thus: BSK_hDFCGF_IP10: BioMAP Diversity Plus: hDFCGF Assay for Interferon-gamma inducible Protein 10 (IP10) Biomarker Activity (AID 2283053). Particulars: primary human foreskin fibroblasts; actives raise or lower the signal. Put shortly:
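Primary foreskin fibroblasts, human; 24 h compound exposure; IP-10 by ELISA; bidirectional fit vs DMSO.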

Read-out in assay [13]: Urokinase-type plasminogen activator receptor (uPAR), PLAUR (gene 5329)
The assay can be described thus: BSK_CASM3C_uPAR: BioMAP Diversity Plus: CASM3C Assay for Urokinase-type plasminogen activator receptor (uPAR) Biomarker Activity (AID 2283054).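 Note: cell-surface uPAR protein level quantified by ELISA.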 The note with it: primary human coronary artery smooth muscle cells; actives raise or lower the signal.

Read-out in assay [14]: Vascular cell adhesion molecule 1 (VCAM1), VCAM1 (gene 7412)
The assay can be described thus: BSK_CASM3C_VCAM1: BioMAP Diversity Plus: CASM3C Assay for Vascular cell adhesion molecule 1 (VCAM1) Biomarker Activity (AID 2283055).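 Note: VCAM-1 protein level quantified by ELISA on the cells.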 The note with it: primary human coronary artery smooth muscle cells; actives raise or lower the signal.

Read-out in assay [15]: Collagen III, COL3A1 (gene 1281)
Put plainly: BSK_hDFCGF_CollagenIII: BioMAP Diversity Plus: hDFCGF Assay for Collagen III Biomarker Activity (AID 2283056). Particulars: primary human foreskin fibroblasts; actives raise or lower the signal. In a few lines:
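Cells: human foreskin fibroblasts, primary. Dosing followed by 24 h incubation, then ELISA for collagen III. Both increases and decreases scored relative to DMSO.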

Read-out in assay [16]: Epidermal growth factor receptor (EGFR), EGFR (gene 1956)
Put plainly: BSK_hDFCGF_EGFR: BioMAP Diversity Plus: hDFCGF Assay for Epidermal growth factor receptor (EGFR) Biomarker Activity (AID 2283057). Particulars: primary human foreskin fibroblasts; actives raise or lower the signal. Put shortly:
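hDFCGF system, primary human foreskin fibroblasts; compound 24 h; EGFR measured by ELISA; DMSO = negative control/baseline; bidirectional fitting.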

Read-out in assay [17]: Interleukin-8 (IL8), CXCL8 (gene 3576)
The assay can be described thus: BSK_hDFCGF_IL8: BioMAP Diversity Plus: hDFCGF Assay for Interleukin-8 (IL8) Biomarker Activity (AID 2283058). Particulars: primary human foreskin fibroblasts; actives raise or lower the signal. Put shortly:
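IL-8 levels from compound-treated primary human fibroblasts were read by ELISA at 24 h, with DMSO serving as baseline for bidirectional fitting.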

Assay [18] is described as follows: BSK_hDFCGF_Proliferation: Cell Proliferation Assessment in the BioMAP Diversity Plus: hDFCGF Assay (AID 2283059).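 Note: curves fitted for both rise and fall of signal versus DMSO baseline.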 The note with it: primary human foreskin fibroblasts. Put shortly:
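Total protein read at 560 nm after 0.1% SRB staining of TCA-fixed human skin fibroblasts, […]. Activity is fitted in both directions relative to DMSO as baseline.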

Read-out in assay [19]: Macrophage colony-stimulating factor (MCSF), CSF1 (gene 1435)
Put plainly: BSK_hDFCGF_MCSF: BioMAP Diversity Plus: hDFCGF Assay for Macrophage colony-stimulating factor (MCSF) Biomarker Activity (AID 2283060). The note with it: primary human foreskin fibroblasts; actives raise or lower the signal. In a few lines: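 M-CSF levels, determined by ELISA, are taken at 24 h after dosing human skin fibroblasts. Responses in either direction are fitted with DMSO serving as the baseline.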

Assay [20] can be described thus: BSK_hDFCGF_SRB: Viability Assessment in the BioMAP Diversity Plus: hDFCGF Assay (AID 2283061).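 Note: cells exposed to compound for 24 h before the read.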 Particulars: primary human foreskin fibroblasts. Put shortly: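 Cells were dosed with test chemical, cultured 24 h, fixed with 10% TCA, then stained with 0.1% SRB and read at 560 nm. The fibroblasts were human foreskin primary cells, and DMSO served as baseline.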

The source made the active and inactive calls. Rule for the calls: active = hit-call score of the fitted dose curve at least 0.9, where 1 is the maximum; inactive = score below 0.9.

Regarding `C[C@]12CCC(=O)C=C1CC[C@@H]1[C@@H]2CC[C@@]2(C)[C@H]1CC[C@]2(C)O`, the result in assay [1], in assay [2], in [3], in assay [4], in [5] and in assay [6] was inactive. Further, the outcome in [7], in assay [8], in assay [9], in [10], in assay [11] and in assay [12] was inactive. The result in assay [13], in [14], in assay [15], in [16], in [17] and in assay [18] was inactive. Also, the outcome in [19] and in assay [20] was inactive.

Turning to `CO/C=C(/C(=O)OC)c1ccccc1COc1cccc(C(F)(F)F)n1`, the AC50 is 3.94 µM (active) in assay [1]; 5.66 µM (active) in assay [6]; 1.75 µM (active) in assay [15]; 4.78 µM (active) in [18]; 10.7 µM (active) in [20]. For the same compound, the outcome in [2], in assay [3], in [4], in [5], in [7] and in assay [8] was inactive. For the same compound, the outcome in [9], in [10], in assay [11], in assay [12], in [13] and in assay [14] was inactive. The outcome in [16] and in assay [17] was inactive.

Regarding `C[C@]12CCC(=O)C=C1CC[C@@H]1[C@@H]2CC[C@]2(C)C(=O)CC[C@@H]12`, the result in assay [1], in assay [2], in assay [3], in assay [5], in assay [6] and in assay [7] was inactive. Moreover, the result in assay [8], in assay [9], in assay [10], in [11], in assay [12] and in assay [13] was inactive. In addition, the result in [14], in [15], in assay [16], in [17], in assay [19] and in assay [20] was inactive. Besides, the AC50 was 4.9 µM (active) in [4] and 13.2 µM (active) in assay [18].

In the case of `CC(C)(c1ccccc1)c1ccc(O)cc1`, the result in assay [1], in [3], in assay [4], in assay [5], in assay [7] and in [8] was inactive. Besides, the outcome in assay [11], in assay [13] and in assay [16] was inactive. Further, the AC50 in assay [2] was 32.3 µM (active); in assay [6], 30.5 µM (active); in assay [9], 29.5 µM (active); in assay [10], 20 µM (active); in [12], 34.1 µM (active); in [14] it was 28.6 µM (active). In addition, the AC50 in [15] is 32.2 µM (active); in [17] it was 30.8 µM (active); in [18], 29.3 µM (active); in assay [19], 30.7 µM (active); in assay [20], 33.8 µM (active).

`Cc1cccc([N+](=O)[O-])c1`: the outcome in assay [1], in assay [2], in assay [3], in assay [4], in assay [5] and in assay [6] was inactive. Further, the result in assay [7], in assay [8], in assay [9], in [10], in [11] and in assay [12] was inactive. Further, the result in assay [13], in assay [14], in [15], in [16], in assay [17] and in assay [18] was inactive. In addition, the result in assay [19] and in [20] was inactive.

As to `O=C(O)C(F)(F)C(F)(F)C(F)(F)C(F)(F)C(F)(F)F`, the result in assay [1], in [2], in [3], in assay [4], in assay [5] and in assay [6] was inactive. The result in assay [7], in assay [8], in assay [9], in assay [10], in [11] and in [12] was inactive. Moreover, the result in [13], in [14], in assay [15], in assay [16], in assay [17] and in assay [18] was inactive. In addition, the result in assay [19] and in assay [20] was inactive.

As a reminder, the AC50 is the concentration at which the activity in the assay is half-maximal.
